Measurements from PubChem BioAssay AID1159580 (chemical genetic matrix, 2015).
Where “and” joins values, the source holds several entries; their conditions need not be identical. Equal entries are not always repeated. Hit rate of the full screen: of about 5,500 compounds, about 2,000 (36%) were called active. Inconclusive results (about 18%) are left out. No stated cut-off is given here; in the data, active means normalized growth mostly below about 0.91 (no sharp cut-off); inconclusive means no clear call, values can overlap the other calls; inactive means mostly above about 0.92. This is one part of the list.

Experiment: chemical genetic growth profiling, strain panel (AID 1159580);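 further: tested at 20 µM; growth read once vehicle control cultures reached saturation at 30 °C; 1 = growth at the plate median or of vehicle wells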
Settings: S. cerevisiae deletion strains, growth OD

Measured: normalized growth

CC(=O)N[C@@H](Cc1c[nH]c2ccccc12)C(=O)O
inactive: locus YAL013W, strain DEP1, stronger effect = lower value 1.01 | locus YAL021C, strain ccr4, stronger effect = lower value 0.991 | locus YAL026C, strain drs2, stronger effect = lower value 0.978 | locus YAL030W, strain snc1, stronger effect = lower value 0.999 | locus YBL061C, strain skt5, stronger effect = lower value 0.975 | locus YBR009C, strain hhf1, stronger effect = lower value 1.03 | locus YBR021W, strain FUR4, stronger effect = lower value 0.998 | locus YBR023C, strain chs3, stronger effect = lower value 0.996 | locus YBR171W, strain sec66, stronger effect = lower value 0.977 | locus YBR229C, strain ROT2, stronger effect = lower value 1 | locus YBR231C, strain swc5, stronger effect = lower value 0.981 | locus YBR279W, strain paf1, stronger effect = lower value 0.982 | locus YCL011C, strain gbp2, stronger effect = lower value 0.982 | locus YCL016C, strain dcc1, stronger effect = lower value 0.97 | locus YCL029C, strain bik1, stronger effect = lower value 1.03 | locus YCL061C, strain MRC1, stronger effect = lower value 0.991 | locus YCL069W, strain vba3, stronger effect = lower value 0.979 | locus YCR088W, strain abp1, stronger effect = lower value 0.992 | locus YDL005C, strain med2, stronger effect = lower value 0.971 | locus YDL035C, strain GPR1, stronger effect = lower value 1.01 | locus YDL040C, strain nat1, stronger effect = lower value 0.983 | locus YDL074C, strain BRE1, stronger effect = lower value 1.03 | locus YDL101C, strain DUN1, stronger effect = lower value 1.02 | locus YDL134C, strain PPH21, stronger effect = lower value 0.987 | locus YDL185W, strain tfp1, stronger effect = lower value 1.01 | locus YDL192W, strain arf1, stronger effect = lower value 1.01 | locus YDR001C, strain nth1, stronger effect = lower value 0.992 | locus YDR069C, strain doa4, stronger effect = lower value 0.998 | locus YDR101C, strain arx1, stronger effect = lower value 1.01 | locus YDR137W, strain rgp1, stronger effect = lower value 0.968 | locus YDR150W, strain NUM1, stronger effect = lower value 1 | locus YDR159W, strain sac3, stronger effect = lower value 1.01 | locus YDR162C, strain NBP2, stronger effect = lower value 1.01 | locus YDR195W, strain ref2 0.942 | locus YDR297W, strain sur2, stronger effect = lower value 0.994 | locus YDR318W, strain mcm21, stronger effect = lower value 1.02 | locus YDR334W, strain swr1, stronger effect = lower value 0.981 | locus YDR335W, strain msn5, stronger effect = lower value 0.987 | locus YDR388W, stronger effect = lower value 1.03 | locus YDR392W, strain spt3, stronger effect = lower value 0.988 | locus YDR502C, strain sam2, stronger effect = lower value 1.02 | locus YEL003W, strain gim4, stronger effect = lower value 0.986 | locus YEL037C, strain rad23, stronger effect = lower value 0.986 | locus YEL061C, strain CIN8 (second series), stronger effect = lower value 0.985 | locus YEL061C, strain CIN8, stronger effect = lower value 1 | locus YER015W, strain faa2, stronger effect = lower value 0.991 | locus YER016W, strain bim1, stronger effect = lower value 0.953 | locus YER110C, stronger effect = lower value 1.02 | locus YER111C, strain swi4, stronger effect = lower value 0.971 | locus YER155C, strain BEM2 (second series), stronger effect = lower value 0.982 | locus YER155C, strain BEM2, stronger effect = lower value 0.997 | locus YER167W, strain BCK2, stronger effect = lower value 1.01 | locus YFR010W, strain ubp6, stronger effect = lower value 1 | locus YGL078C, strain dbp3, stronger effect = lower value 1.01 | locus YGL086W, strain mad1, stronger effect = lower value 1.02 | locus YGL167C, strain pmr1, stronger effect = lower value 0.983 | locus YGL173C, strain kem1, stronger effect = lower value 0.985 | locus YGL227W, strain vid30, stronger effect = lower value 0.984 | locus YGL240W, strain doc1, stronger effect = lower value 1.02 | locus YGL248W, strain PDE1, stronger effect = lower value 1.04 | locus YGL253W, strain hxk2, stronger effect = lower value 0.979 | locus YGR078C, strain PAC10, stronger effect = lower value 1.01 | locus YGR135W, strain pre9, stronger effect = lower value 1.03 | locus YGR229C, strain SMI1, stronger effect = lower value 1.01 | locus YGR252W, strain gcn5, stronger effect = lower value 1.02 | locus YHR013C, strain ard1, stronger effect = lower value 0.952 | locus YHR027C, strain rpn1, stronger effect = lower value 0.976 | locus YHR030C, strain SLT2, stronger effect = lower value 1 and 0.996 | locus YHR079C, strain IRE1 (second series), stronger effect = lower value 1.02 | locus YHR079C, strain IRE1, stronger effect = lower value 0.987 | locus YHR094C, strain hxt1, stronger effect = lower value 1.01 | locus YHR129C, strain ARP1, stronger effect = lower value 1 | locus YHR142W, strain chs7, stronger effect = lower value 0.977 | locus YHR200W, strain rpn10, stronger effect = lower value 1.02 | locus YIL066C, strain RNR3, stronger effect = lower value 1 | locus YIL073C, strain SPO22, stronger effect = lower value 1.04 | locus YIL125W, strain kgd1, stronger effect = lower value 1.01 | locus YIR030C, strain dcg1, stronger effect = lower value 1.02 | locus YJL092W, strain hpr5, stronger effect = lower value 0.986 | locus YJL095W, strain BCK1 (second series), stronger effect = lower value 0.996 | locus YJL095W, strain BCK1, stronger effect = lower value 1.05 and 0.998 | locus YJL115W, strain asf1, stronger effect = lower value 0.978 | locus YJL129C, strain trk1, stronger effect = lower value 0.956 | locus YJL134W, strain LCB3, stronger effect = lower value 1.01 | locus YJL154C, strain vps35, stronger effect = lower value 0.968 | locus YJL164C, strain tpk1, stronger effect = lower value 0.988 | locus YJL166W, strain qcr8, stronger effect = lower value 1.01 | locus YJL168C, strain set2, stronger effect = lower value 1.02 | locus YJL187C, strain SWE1 (second series), stronger effect = lower value 1.01 | locus YJL187C, strain SWE1, stronger effect = lower value 0.987 | locus YJR043C, strain POL32, stronger effect = lower value 1.03 | locus YJR066W, strain TOR1, stronger effect = lower value 0.901
